Tests used:
Assay in all cases: PBM binding z-score (relative to random genomic background probes); higher = stronger binding; sequences stand for … in GC…GCGATTGACAGCGTAGAATGAAGG
[1] = system: FXR:RXRa (NR concentration 270 nM, RXRa partner concentration 90 nM)
Method in brief: (§1)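 Regression normalization was applied to scanned fluorescence from custom Agilent 4×180K protein-binding microarrays. Before scanning, arrays were incubated 1 h with ligand-free nuclear receptor dimers, and binding was detected with antibodies against each partner (one per run). Binding z-scores use the random background probes as reference.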

[2] = system: LXRa:RXRa (NR concentration 270 nM, RXRa partner concentration 90 nM)
Method in brief: as §1

[3] = system: LXRa homodimer (NR concentration 270 nM)
Method in brief: as §1

[4] = system: LXRb:RXRa (NR concentration 270 nM, RXRa partner concentration 90 nM)
Method in brief: as §1

[5] = system: LXRb homodimer (NR concentration 270 nM)
Method in brief: as §1

[6] = system: PPARa:RXRa (NR concentration 270 nM, RXRa partner concentration 90 nM)
Method in brief: as §1

[7] = system: PPARg:RXRa (NR concentration 180 nM, RXRa partner concentration 90 nM)
Method in brief: as §1

[8] = system: PPARg:RXRa 270nM:90nM, anti-RXR (NR concentration 270 nM, RXRa partner concentration 90 nM)
Method in brief: as §1

[9] = system: PPARg:RXRa 30nM:10nM, anti-RXR (NR concentration 30 nM, RXRa partner concentration 10 nM)
Method in brief: as §1

[10] = system: PPARg:RXRa 90nM:30nM, anti-RXR (NR concentration 90 nM, RXRa partner concentration 30 nM)
Method in brief: as §1

Sequence	PBM binding z-score [1]	PBM binding z-score [2]	PBM binding z-score [3]	PBM binding z-score [4]	PBM binding z-score [5]	PBM binding z-score [6]	PBM binding z-score [7]	PBM binding z-score [8]	PBM binding z-score [9]	PBM binding z-score [10]
CGAACTAGGTCACCAGGACAGCGAAGAGGTTGGA	3.93	2.11	-0.245	1.55	-0.88	4.91	8.61	6.98	4.85	6.78
CGAACTATGTCAAAGGACAGTGAAAGGCGACGTA	0.0509	0.00479	-0.268	-0.115	-0.346	2.68	5.1	5.42	4.42	5.74
GCTGCTAGGTCAACTGAAGGTCAGCTAAAGCTCG	5.14	4.92	4.01	3.69	0.218	4.26	3.73	4.61	1.03	3.19
CCTACTGTGCCATTCAGAGGTCATTGATCATATG	2.84	4.75	6.87	4.59	1.67	3.96	1.74	2.71	0.936	1.83
ATATGTAGGTTACATCGGGGTCATTCAGGCTATG	4.88	5.89	3.8	4.91	1.46	5.71	7.19	6.35	4.23	5.65
CCTACTGGGCCATTCAGAGGACATTGATCATATG	-0.067	-0.34	0.339	-0.405	-0.12	0.0535	0.784	0.44	-0.132	-0.17
ACTAGTTGTTCAGCTGAGGTCACACACAATTCGG	3.49	3.18	2.25	3.55	0.715	3.83	1.53	1.94	0.705	1.03
TTACCAAGGTGACCTGAGGTCGTTGATCCAACTC	3.01	5.21	3.22	3.72	-0.159	3.47	1.7	2.13	0.705	1.34
CGTCCAAGGTCAAGGGCAGTGAAAGAGACTCGAA	7.12	4.83	0.283	3.68	0.0141	5.93	5.48	5.38	1.76	4.07
ATATGTAGCTTAGGGTCATTCAGAAAGTAGGGAA	4.3	4.47	1.67	4.49	1.7	4.7	2.42	3.28	1.35	2.4
TTACCAAGGTCAGCTGAGGTCGTTGATCCAACTC	6.04	5.5	2.43	4.31	0.419	4.83	3.85	4.1	1.27	2.92
CGTCCAAGGTCACAGGAGGTCAGTGAAGACAGAT	7.67	7.39	4.32	5.97	0.764	6	6.76	6.69	3.37	5.61
CGAACTAGGTCACCAGGAAAGTGAAGAGGTTGGA	3.52	2.48	-0.13	1.69	-0.3	5.05	8.48	7.2	5.35	6.86
ATCGAAAGGTCGCAGGTGAGTATACCCACCCGAA	4.98	3.65	0.17	2.74	0.436	5.01	4.34	4.73	1.5	3.31
ATAGGTAGGTTAGGGTCATTCAGAAAGTAGGGAA	5.28	4.39	2.09	4.8	2.83	5.26	5.56	4.89	2.63	4.2
ATATGTAGGTTAGGGTCATTGAGAAAGTAGGGAA	4.91	4.11	1.17	4.32	2.74	5.89	7.58	6.31	4.39	5.93
CCCACTGGGCCATTCAGAGGTCATTGATCATATG	2.54	4.33	5.65	3.72	0.313	3.79	2.37	3.28	0.826	2.27
CAAACTAGGTCAAAGGACAGTGAAAGGCGACGTA	3.9	3.01	0.388	2.12	0.744	5.51	10.3	8.88	8.82	10.4
TATCCTAGGTCAGATCGGGCCAGTATACGCTATA	2.81	3.67	2.41	2.2	1.81	2.49	1.46	2.04	0.691	1.56
CGTCTAAGGTCAAAGGTCAGTGAAGAGATGACGG	8.79	7.27	4.41	6.95	2.67	7.45	11	8.6	8.75	10.3
GCTAGTTTGTCAGTAAAAGGTCACACACCGGTCG	3.28	4.33	4.39	4.2	1.2	4.42	3.19	5.47	3.23	5.43
CGAACTAGGTCAGAGGACAGTGAAAGGCGACGTA	1.21	0.781	-0.404	0.187	-0.968	3.61	8.37	6.52	6.22	7.35
CGAACTAGGTCAAAGGACTGTGAAAGGCGACGTA	3.86	2.36	-0.238	1.58	-0.452	4.89	9.38	7.84	7.28	8.69
ATATATAGGTTAGGGTCATTCAGAAAGTAGGGAA	5.26	4.34	1.79	4.71	2.26	5.6	8.16	6.57	4.73	6.58

Reference: the supplement of paper PMC6555819
